This is a sample that favours compounds with a hit; in the whole collection about 7.3% have one here.
NPC1 prom act: qHTS Assay for NPC1 Promoter Activators. Huh7 NPC1 promoter luciferase reporter, 24 h. Potency, µM (highest dose often 9.22 µM), without a hit: at the highest dose activation, usual class: activators. 320,000 compounds, 2.4% hits; note: % of control where 0% means no effect; nearly all actives have a fitted effect of over 60% in size
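NPC1 promoter–luciferase Huh7 cells; 24 h compound; luminescence.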
SMN2 splice enh: qHTS Assay for Enhancers of SMN2 Splice Variant Expression. 210,000 compounds, 2.8% hits. AID 1458, 2008. Potency, µM (top dose mostly 46.1 µM), without a hit: at the highest dose activity change, positive = activation, usual class: activators. HEK293 SMN2-luciferase splicing reporter, luminescence, 30-36 h; note: % of control where 0% means no effect; nearly all actives have a fitted effect of over 55% in size
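qHTS luciferase splicing reporter: luminescence rises when SMN2 exon 7 is included in transfected HEK293 cells. Compound exposure lasted 30-36 h at 37C, with 4.5 mM final sodium butyrate as control, followed by a ONE-Glo read.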
p53 reactivator: qHTS assay for re-activators of p53 using a Luc reporter | H1299 p53-A138V BP100-luciferase reporter, luminescence, 24 h | Potency, µM (series often up to 92.2 µM), for inactives: at the top dose activity change, positive = activation, usual class: activators | 320,000 compounds, 0.063% hits | AID 504706, 2011; note: % of control where 0% means no effect; nearly all actives have a fitted effect of over 45% in size
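p53-null H1299 cells stably carrying temperature-sensitive p53-A138V and a BP100-luciferase reporter were pinned with compounds (4-point, 1:5 series) and held 24 hrs at 37 deg C. Luminescence was read 10 min after detection reagent.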
FLuc counter: qHTS profiling assay for firefly luciferase inhibitor/activator using purifed enzyme and Km concentrations of substrates (counterscreen for miR-21 project) | Luciferin 4-monooxygenase (Photinus pyralis), P08659 | purified FLuc, Km substrates, luminescence inhibition | Potency, µM (series often up to 57.5 µM), for the others: at the top dose activity change, negative = inhibition, actives largely listed as inhibitors | 360,000 compounds, 6.9% hits;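 note: plate controls were vehicle for no effect and reference inhibitor for full effect; nearly all actives have a fitted effect of over 55% in size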
Target sequence (P08659 whole entry, looked up): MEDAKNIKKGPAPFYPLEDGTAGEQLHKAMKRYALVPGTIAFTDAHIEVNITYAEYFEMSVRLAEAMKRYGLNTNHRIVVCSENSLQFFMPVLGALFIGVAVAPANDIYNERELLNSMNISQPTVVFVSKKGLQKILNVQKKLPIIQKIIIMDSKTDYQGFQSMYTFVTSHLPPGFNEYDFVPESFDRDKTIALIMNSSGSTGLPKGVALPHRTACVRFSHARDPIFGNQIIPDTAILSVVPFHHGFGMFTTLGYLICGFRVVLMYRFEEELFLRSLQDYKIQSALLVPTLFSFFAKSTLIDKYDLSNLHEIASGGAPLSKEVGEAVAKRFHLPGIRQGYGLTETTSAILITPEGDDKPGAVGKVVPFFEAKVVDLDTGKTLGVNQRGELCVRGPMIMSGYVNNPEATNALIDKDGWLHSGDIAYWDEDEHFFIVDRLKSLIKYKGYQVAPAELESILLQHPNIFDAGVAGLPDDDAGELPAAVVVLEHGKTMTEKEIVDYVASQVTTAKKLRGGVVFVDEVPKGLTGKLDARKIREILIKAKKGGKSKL
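Biochemical qHTS of compounds, final roughly 60 µM downward over six points, against 10 nM purified firefly luciferase using Km concentrations of substrates (10 uM D-luciferin, 10 uM ATP) in Tris acetate pH 7.5 buffer; luminescence output.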
ELG1 genotoxic: qHTS screen for small molecules that induce genotoxicity in human embryonic kidney (HEK293T) cells expressing luciferase-tagged ELG1; AID 504466, 2011; 330,000 compounds, 1.3% hits; Potency, µM (highest dose often 46 µM), for the others: at the highest dose activity change, positive = activation, hits mostly activators; HEK293T ELG1-luciferase reporter, luminescence, 16 h; note: % of control where 0% means no effect; nearly all actives have a fitted effect of over 60% in size
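Step 1: seed 2,000 HEK293T ELG1-luciferase cells per well. Step 2: add compound or DMSO, incubate 16 hr at 37 °C. Step 3: ONE-Glo, 30 min at room temperature, read luminescence.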
Rab9 prom act: qHTS Assay for Rab9 Promoter Activators; Huh7 Rab9 promoter-luciferase reporter, luminescence, 24 h; Potency, µM (series often up to 9.22 µM), for inactives: top-dose activation, negative = inhibition, actives largely listed as activators; 320,000 compounds, 2.8% hits; AID 485297, 2010; note: % of control where 0% means no effect; nearly all actives have a fitted effect of over 60% in size
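Huh7 cells stably carrying Rab9 promoter–luciferase reporter, plated 1500 cells/well, compound added after 2 h and incubated 24 h at 37 °C; luciferase luminescence then read after 10 min with detection reagent.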
An asterisk follows results filed as active; ? = inconclusive; · = no result shown; [ ] = remark or other dose. Calls come from the whole dose curve; as a rule, active = well fitted curve in the direction sought with a large enough effect; inconclusive = small, poorly fitted or top-dose-only effect, or another doubt; inactive = no such curve, though single readings can be large; an effect the other way counts as inactive or inconclusive. Potency is the fitted concentration of half-maximal effect.

SMILES	NPC1 prom act	SMN2 splice enh	p53 reactivator	FLuc counter	ELG1 genotoxic	Rab9 prom act
Cc1cccc(Cn2c(SCc3ccc(C(=O)NCc4cccs4)cc3)nc3cccnc32)c1	·	·	·	-15.2%	·	·
N#CC(=C1N=c2ccccc2=N1)c1c(O)[nH]c2ccccc12	11.7%	20.7%	4.4%	?	21.3%	15.6%
Cc1cccc(C(=O)Nc2cccc(-c3cnc4ccccc4n3)c2)c1	2.6%	11.3%	3.3%	1.8%	4.2%	-4.1%
CC1(C)Cc2c(sc3nc(N/N=C/c4ccccc4)[nH]c(=O)c23)CO1	3.3%	-40.3%	2.4%	?	1.7%	21.8%
Cc1cc2oc(=O)c(CC(=O)O)c(C)c2c2occ(-c3ccccc3)c12	·	21.1%	·	6.01µM*	·	·
O=C(Nc1ccc(-c2nc3ccccc3[nH]2)cc1)c1c(F)c(F)c(F)c(F)c1F	-4.6%	-2.3%	10.6%	-1.1%	2.5%	-4.6%
COc1cccc2cc(C(=O)NCc3ccco3)c(=Nc3ccc(C(=O)O)cc3)oc12	12.1%	-50.9%	?	?	20.6µM*	0.9%
COCC1C2CC[C@H]3C(OCc4ccc(F)cc4C(F)(F)F)OC[C@]4(C)[C@H]3C2=C(CN4C(=O)OC(C)(C)C)[C@H](C)C1COC (some centres not stated)	·	-4.0%	·	·	·	·
Cc1cccc(N=C2NN=C(c3c(C)[nH]c4ccccc34)CS2)c1	-6.4%	-106.2%	-1.9%	-1.1%	-4.7%	-0.2%
Cc1cc(C(=O)COC(=O)C2=COCCO2)c(C)n1-c1cccc(F)c1	1.41µM*	·	?	1.9µM*	?	0.562µM*
COC(=O)/C=c1/sc2nc3ccccc3n2c1=O	-3.9%	?	-6.0%	?	-1.6%	1.0%
O=C(N/N=C/c1coc2ccccc2c1=O)c1ccccc1	-2.9%	-3.6%	-2.1%	16.9µM*	-3.8%	-5.7%
CC(CCc1ccccc1)NC(=O)C1CCN(S(=O)(=O)c2cnc[nH]2)CC1 (configuration not stated)	-0.6%	-3.8%	-17.9%	-1.6%	-3.1%	0.6%
COc1ccc(-n2nc(C(=O)NCC(=O)N3CCCCCC3)c3ccccc3c2=O)cc1OC	11.9%	·	14.3%	6.75µM*	-4.7%	2.0%
C=CCNC(=O)c1c(Br)cnn1-c1ccc(C)cc1	2.51µM*	·	7.9%	19µM*	?	2.51µM*
COc1ccccc1N(Cc1ccccc1)S(=O)(=O)c1cccc(C(=O)Nc2cc(C)ccn2)c1	?	·	20.3%	0.675µM*	?	?
CCn1c(SCC(=O)NCCc2ccccc2)nnc1-c1cccs1	0.2%	-10.8%	-1.4%	3.5%	-1.9%	3.1%
CC(C)n1c(NCc2ccccc2O)nc2ccccc21	-1.3%	·	·	-2.6%	-0.5%	-4.6%
CN(C)C(=O)c1c(NC(=O)c2ccco2)sc2c1CCCCC2	-0.2%	-16.8%	20.4%	?	3.1%	10.1%
CSc1nnc(C(C)(C)C)c(=O)n1/N=C/c1ccc(Cl)cc1	2.0%	·	-1.9%	3.5%	-0.8%	-4.8%
O=C(N/N=C/c1oc(O)c2ccccc12)c1ccccc1O	-1.7%	-10.3%	0.7%	10.7µM*	14.5%	-4.8%
Cc1cc(OCc2cc(C(=O)N(C)C(C)c3ccccn3)no2)cc(C)c1Cl (configuration not stated)	?	·	?	19µM*	?	?
O=C(CSc1nc2cccnc2n1Cc1ccccc1)NCc1ccco1	3.1%	19.0%	-8.9%	-3.0%	-3.6%	-0.8%
Cc1ccc(/C=N/NC(=O)c2ccoc2C)o1	29.2%	?	?	?	16.2%	?
Oc1ccc(-c2nccc(-c3cccs3)n2)cc1	?	?	?	8.49µM*	?	21.9%
SMILES	NPC1 prom act	SMN2 splice enh	p53 reactivator	FLuc counter	ELG1 genotoxic	Rab9 prom act
CSc1cccc(NC(=O)c2[nH]c(C)c(C(C)=O)c2C)c1	?	·	?	16.9µM*	23.1µM*	?
COC(=O)Nc1ccc(Oc2ccccc2)cc1	1.8%	?	11.9%	?	?	0.1%
CN1/C(=C/c2cc[n+](C)c3ccccc23)C=Cc2ccccc21	-42.8%	-90.0%	-1.7%	13.5µM*	-20.9%	-38.6%
O=C(CCC1CCCN(C(=O)CCC(F)(F)F)C1)NCc1ccc(F)c(F)c1 (configuration not stated)	0.3%	·	0.9%	-2.5%	0.6%	-3.4%
COc1ccc(OCc2cc(C(=O)N(C)Cc3cnccn3)no2)c(Cl)c1	25.9%	·	22.9%	?	?	?
O=S(=O)(Nc1cccc(-c2nnco2)c1)c1ccc(F)cc1F	-1.2%	·	2.2%	-1.6%	0.0%	-9.8%
O=C(Nc1ccccc1N1CCCC1)c1cccc(-c2cc3ccccc3oc2=O)c1	17.1%	0.5%	10.0%	?	-5.5%	17.7%
O=C(O)CN1C(=O)/C(=C/c2ccc(N3CCCCC3)o2)SC1=S	-0.4%	·	-3.5%	10.7µM*	-0.3%	9.9%
Cc1cccc(NC(=O)CN2C(=O)c3cccnc3Oc3ccc(Cl)cc32)c1C	·	·	·	1.4%	·	·
CC(C)(C)NC(=O)C(=O)N/N=C/c1cccs1	?	?	7.5%	15.1µM*	?	1.78µM*
O=C(Nc1sc2c(c1C(=O)O)CCCCC2)c1ccco1	2.82µM*	11.2µM*	16.1%	4.26µM*	?	?
COCC(=O)Nc1c(C(=O)Nc2cccc(OC)c2)oc2ccccc12	3.55µM*	11.2µM*	?	0.0%	?	3.55µM*
CCCCN(CC)C(=O)c1nn(C)c2c1CSc1ccccc1-2	·	·	·	6.0%	·	·
CCN1C(=O)c2cccc3c(S(=O)(=O)Nc4nc(C)cs4)ccc1c23	-1.4%	12.6µM*	-11.3%	1.3%	?	-2.1%
O=C(CSc1nnc(-c2ccco2)n1Cc1ccccc1)OC1CCCCC1	?	?	9.7%	9.53µM*	?	3.16µM*
O=c1[nH]c(Cc2ccccc2)nc2c1oc1ccccc12	1.2%	2.9%	-6.9%	-6.2%	2.4%	13.8%
Cc1sc(NC(=O)c2c(F)cccc2F)nc1-c1ccccc1	-6.2%	·	?	?	5.4%	3.6%
COc1ccc2c(c1)CCc1c(-c3noc4c3CCc3cc(OC)ccc3-4)noc1-2	·	-10.4%[9.22 µM]	·	·	·	·
Cc1cccc(CSc2nc3cccnc3n2Cc2ccc(C(=O)NCc3ccco3)cc2)c1	·	·	·	19µM*	·	·
